Data reported in PubChem BioAssay (NCATS).
The source made the active and inactive calls. Calls follow the shape of the full dose curve.

Experiments:
Test in all cases: Confirmatory Screen for Target Class Profiling of Small Molecule Inhibitors of Methyltransferases (AID 1745852); as to activity change, negative = inhibition: % is scaled to controls: 0 for no effect and ±100 for the full control effect
[1] = biological target: Catechol O-methyltransferase (Homo sapiens) (UniProt P21964); settings: MTase-Glo luminescence, SAH detection, recombinant enzyme; measured here: COMT max response; stronger effect = lower value
[2] = biological target: Guanidinoacetate N-methyltransferase (Homo sapiens) (UniProt Q14353); settings: MTase-Glo luminescence, SAH detection, recombinant enzyme; activity change, negative = inhibition: at 57.3 µM (top of the series) unless noted; series mostly up to 57.3 µM
[3] = biological target: Nicotinamide N-methyltransferase (Homo sapiens) (UniProt P40261); settings: MTase-Glo luminescence, SAH detection, recombinant enzyme; measured here: NNMT max response; stronger effect = lower value
[4] = biological target: Phenylethanolamine N-methyltransferase (Homo sapiens) (UniProt P11086); settings: MTase-Glo luminescence, SAH detection, recombinant enzyme; measured here: PNMT max response; stronger effect = lower value
Potency is read from the fitted curve at half-maximal effect.

Chain of Catechol O-methyltransferase (Homo sapiens) (P21964 whole entry, looked up): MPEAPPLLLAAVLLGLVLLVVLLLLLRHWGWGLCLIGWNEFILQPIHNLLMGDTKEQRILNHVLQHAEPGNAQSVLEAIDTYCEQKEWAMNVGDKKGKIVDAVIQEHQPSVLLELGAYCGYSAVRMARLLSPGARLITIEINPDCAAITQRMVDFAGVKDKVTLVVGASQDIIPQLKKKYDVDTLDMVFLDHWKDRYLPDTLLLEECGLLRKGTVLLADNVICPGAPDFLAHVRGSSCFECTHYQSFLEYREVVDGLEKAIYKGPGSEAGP
Chain of Nicotinamide N-methyltransferase (Homo sapiens) (P40261 whole entry, looked up): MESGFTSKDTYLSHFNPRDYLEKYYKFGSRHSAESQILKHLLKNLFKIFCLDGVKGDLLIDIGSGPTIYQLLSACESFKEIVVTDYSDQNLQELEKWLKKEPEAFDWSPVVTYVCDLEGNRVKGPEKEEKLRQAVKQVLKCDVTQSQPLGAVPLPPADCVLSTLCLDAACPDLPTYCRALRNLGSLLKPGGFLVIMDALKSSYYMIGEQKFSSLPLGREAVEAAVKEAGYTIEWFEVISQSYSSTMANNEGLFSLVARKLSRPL
Chain of Phenylethanolamine N-methyltransferase (Homo sapiens) (P11086 whole entry, looked up): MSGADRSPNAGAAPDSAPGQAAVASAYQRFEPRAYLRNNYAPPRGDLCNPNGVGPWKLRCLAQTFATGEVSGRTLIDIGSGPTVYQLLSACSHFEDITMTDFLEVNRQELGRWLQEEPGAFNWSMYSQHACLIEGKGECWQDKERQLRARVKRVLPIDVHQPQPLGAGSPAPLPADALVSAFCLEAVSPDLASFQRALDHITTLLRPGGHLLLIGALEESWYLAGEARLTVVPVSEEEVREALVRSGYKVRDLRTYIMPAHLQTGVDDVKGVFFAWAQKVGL

| SMILES | activity [1] [%] | activity change, negative = inhibition [2] | activity [3] [%] | activity [4] [%] | Potency [2] |
| --- | --- | --- | --- | --- | --- |
| COc1ccc(CN2C(=O)c3cc4ccccc4n3CC2(C)C(=O)NCc2ccccc2)cc1OC (stereo unspecified) | 4.11 | 0% | -57.8 | 1.95 |  |
| CCN1CCN(c2nc3c(S(=O)(=O)c4ccc(C)cc4)nnn3c3ccccc23)CC1 | -6.68 | -2.1% | -16.7 | -10.8 |  |
| COc1cccc(NC(=O)Cn2c(=O)oc3cc(S(=O)(=O)N4CCCCC4C)ccc32)c1 (stereo unspecified) | 0.845 | -1.86% | -2.27 | -70.8 |  |
| O=C(CCc1nnc2n(CCc3ccccc3)c(=O)c3ccccc3n12)N1CCC(N2CCCCC2)CC1 | 4.18 | 0.438% | -3.96 | 0 |  |
| O=C(Nc1ccc2ncnc(N3CCCCC3)c2c1)c1cc(F)ccc1F | -70.5 |  | -79.2 | -80.3 | 21.5 µM (active) |
| CCN(CC)CCCNC(=O)CCc1nnc2n(Cc3ccc(F)cc3)c(=O)c3ccccc3n12 | 2.05 | 0% | -4.75 | 1.85 |  |
| O=C(N[C@H](C1CCNCC1)C1CC(O)C1)c1ccc2nccnc2c1 (stereo partly specified) | -0.82 | 1.16% | 10.8 | 3.61 |  |
| CCCC1c2cccn2CCN1C(=O)NC1(CC(=O)OCC)CCCCC1 (stereo unspecified) | -3.29 | -0.613% | -5.96 | -9.82 |  |
| CN(C)c1nc2c(c(N3C[C@@H](CN4CCCC4)[C@@H](CO)C3)n1)CCCC2 | 4.35 | 2.26% | 3.39 | 3.79 |  |
| CC1(C(=O)NC2CCCC2)Cn2c(c(-n3cccc3)c3ccccc32)C(=O)N1Cc1ccccn1 (stereo unspecified) | 1.3 | 1.85% | -46.2 | 0 |  |
| Cc1cnc(CCNC(=O)c2n[nH]c(=O)c3ccccc23)n1C1CCCCC1 | -2.57 | 5.31% | -0.405 | -2.34 |  |
| COc1cccc(Nc2cc3c(cn2)CN(Cc2cccnc2)CCN3)c1 | 1.92 | 2.65% [at 85.7 µM] | -7.33 | -8.41 |  |
| COc1ccc2[nH]c(CNc3cc(C4CC(N)C4)nc(C)n3)cc2c1 (stereo unspecified) | -1.03 | 1.53% | -9.73 | 3.97 |  |
| CN1C(=O)C(c2ccccc2)CC12CCN(c1ccnc(N)n1)CC2 (stereo unspecified) | 6.59 | 9.95% | 7.63 | 10.4 |  |
| O=C(CCn1c(=O)[nH]c2cc(S(=O)(=O)N3CCCCC3)ccc21)Nc1ccc(Cl)cc1 | -1.03 | 0% | -18.8 | -3.3 |  |
| O=C(CCCc1nnc2n3nc(-c4ccccc4)nc3c3ccccc3n12)NCCN1CCCC1 | 3.65 | 0% | -3.84 | 0 |  |
| CCCC1=Nc2cc(C(=O)NCCCN3CCCCC3CC)ccc2Sc2ccc(C)cc21 (stereo unspecified) | -2.37 | 6.53% | -7.02 | 1.37 |  |
| CC(C)Cn1c(=O)c2ccccc2n2c(CCC(=O)NCCc3ccc(Cl)cc3)nnc12 | -5.92 | -1.54% | -41 | -6.54 |  |
| CCOC(=O)C1CCCN(S(=O)(=O)c2ccc3[nH]c(=O)[nH]c3c2)C1 (stereo unspecified) | 2.57 | 0% | -6.43 | -50.4 |  |
| CC(C)CCn1c(=O)c2ccccc2n2c(CCC(=O)N3CCN(Cc4ccccc4)CC3)nnc12 | 3.34 | 0% | -63.2 | -0.865 |  |

| SMILES | activity [1] [%] | activity change, negative = inhibition [2] | activity [3] [%] | activity [4] [%] | Potency [2] |
| --- | --- | --- | --- | --- | --- |
| COc1ccccc1CNC(=O)C1(C)Cn2c(cc3ccccc32)C(=O)N1Cc1ccc(OC)c(OC)c1 (stereo unspecified) | 0 | 0% | -60.4 | -1.32 |  |
| CCCn1c(=O)c2ccccc2n2c(=O)n(CC(=O)c3cc(C)ccc3C)nc12 | 1.84 | 0% | -36.8 | -0.0841 |  |
| Cc1cccc(N2CCN(C(=O)CCc3nnc4n(CCC(C)C)c(=O)c5ccccc5n34)CC2)c1C | -0.369 | 0% | -48.8 | -4.73 |  |
| Cc1cnc(C2CC2)n1C1CCN(S(=O)(=O)c2ccc3c(c2)OCCO3)CC1 | -0.0283 | -2.25% | -30.4 | -0.889 |  |
| CCCC1c2cccn2CCN1C(=O)Nc1ccccc1Cl (stereo unspecified) | 2 |  | -4.51 | 1.09 | inactive |
| COc1ccc(CCNC(=O)CCc2nnc3n(CC(C)C)c(=O)c4ccccc4n23)cc1OC | -6.74 | -2.85% | -43.7 | -6.97 |  |
| O=C1c2ccccc2C(=O)c2cc(S(=O)(=O)Nc3ccc(Br)cc3)ccc21 | 0.0189 | -0.0818% | -13.8 | -18.5 |  |
| CCOc1cc(OCC)c2c(-c3ccccc3)cc(=O)oc2c1 | -64.6 |  | -49.7 | -65.2 | 15.2 µM (active) |
| O=C(CCc1nnc2n(CCc3ccccc3)c(=O)c3ccccc3n12)NCCCN1CCCCC1 | -0.192 | 0% | 0.418 | 0.873 |  |
| CN(C)CCOCC1(C)COc2ccc(C(=O)Nc3ccc4[nH]ccc4c3)cc2N1 (stereo unspecified) | 1.58 | 9.89% [at 85.7 µM] | 2.73 | 0.534 |  |
| CC(C)Cn1c(=O)c2ccccc2n2c(CCC(=O)N3CCN(c4ccc(F)cc4)CC3)nnc12 | -4.42 | 2.04% | -55.7 | -6.74 |  |
| CC(C)CCN1CC2(CCCN(C(=O)c3ccn(C)c(=O)c3)C2)CCC1=O (stereo unspecified) | 5.04 | 8.37% | 3.97 | 1.77 |  |
| O=C(NCc1cccc(Cl)c1)c1sc(=S)n2c1[nH]c(=O)c1cc3c(cc12)OCO3 | -21.3 |  | -63.2 | -39.9 | 27.1 µM (active) |
| COc1ccc(CCNC(=O)c2ccc(CN3C(=O)CCn4nccc43)cc2)cc1OC | -29.4 |  | -12.4 | -27 | 24.1 µM (active) |
| O=C(c1ccc(C2CCCNC2)cc1)N1CCN(c2ccncc2)CC1 (stereo unspecified) | 3.41 | 2.03% | -3.55 | 3.06 |  |
| CCCC1c2cccn2CCN1C(=O)Nc1cc(Cl)c(OC)cc1OC (stereo unspecified) | -9.49 | -6.89% | -17.5 | -8.84 |  |
| COc1cccc([C@H]2Nc3ccc(S(=O)(=O)Nc4ccc(C)cc4C)cc3[C@H]3C=CC[C@H]32)c1 | -17.4 |  | -21.2 | -27.1 | 27.1 µM (active) |
| COc1cccc(-c2cccc(C(=O)N3C[C@H](CO)C[C@H](CN(C)C)C3)c2)c1 | 7.14 | 2.08% | 0.542 | 4.94 |  |
| Cc1cc(-c2nc3ccncc3[nH]2)c(C)[nH]1 | -4.56 | 3.2% [at 114 µM] | -25.8 | -11.2 |  |
| O=C(NCc1cccc(F)c1)c1nc2c(o1)CCN(CC1CCCC1)CC2 | 5.53 | 18.3% [at 85.7 µM] | 5.46 | -10.1 |  |

| SMILES | activity [1] [%] | activity change, negative = inhibition [2] | activity [3] [%] | activity [4] [%] | Potency [2] |
| --- | --- | --- | --- | --- | --- |
| Cn1nccc1-c1cc2c(cn1)CN(Cc1ccncc1)CCN2 | 1.75 | 1.99% [at 85.7 µM] | -4.82 | 0.453 |  |
| CCOC(=O)CC1(NC(=O)N2CCn3cccc3C2Cc2ccccc2)CCCCC1 (stereo unspecified) | 2.42 |  | -6.48 | -4.39 | inactive |
| CCN(CC)CCCNC(=O)CCc1nnc2n(CCc3ccccc3)c(=O)c3ccccc3n12 | -3.69 | -1.16% | -11.7 | 2.52 |  |
| CC(CNC(=O)CCc1nnc2n(Cc3ccc(F)cc3)c(=O)c3ccccc3n12)c1ccccc1 (stereo unspecified) | -6.68 | -2.31% | -44.2 | -0.739 |  |
| Cc1noc(C)c1-c1cc2c(cc(C)n2CCN(C)C)c(Nc2ccncn2)n1 | -14.2 | -6.67% [at 85.7 µM] | -15.3 | -28.6 |  |
| Cc1cc(NS(=O)(=O)c2ccc3[nH]c(=O)[nH]c3c2)ccc1Br | 1.24 | 0.289% | -14.5 | -63.7 |  |
| Cc1ccc(Cn2c(=O)c3ccccc3n3c(-c4cccc(C)c4)nnc23)cc1 | -4.65 | 2.78% | -4.69 | -4.19 |  |
| Cc1ccc(C2Nc3c(ccc(C(=O)O)c3C)C3C=CCC32)cc1 (stereo unspecified) | -3.41 |  | -1.48 | -1.34 | inactive |
| O=C(NCCc1ccccc1)c1ccc(CN2C(=O)CCn3nc(-c4ccccc4)cc32)cc1 | -6.47 | 0.906% | -28.8 | -5.57 |  |
| CCN(CC)CCCNC(=O)CCc1nnc2n(Cc3ccc(Cl)cc3)c(=O)c3ccccc3n12 | 4.07 | 0% | -5.57 | 0 |  |
| O=C1c2ccccc2C(=O)c2cc(S(=O)(=O)NCCO)ccc21 | -11 | 0% | -0.735 | -29.7 |  |
| c1ccc(-c2cc3c(cn2)NCCN(Cc2ccccn2)C3)cc1 | 1.39 | 3.72% [at 85.7 µM] | -8.79 | -1.82 |  |
| Cc1cnc(C2CCC2)n1C1CCN(C(=O)CCC2CCCC2)CC1 | -8.04 | -7.84% | -13.3 | -7.48 |  |
| CN1CCN(c2ncnc3sc4c(c23)CCNC4)CC1 | -1.43 | 0.536% | -71.2 | -15 |  |
| CCN(CC)CCCNC(=O)CCCc1nnc2n3nc(-c4ccccc4)nc3c3ccccc3n12 | -3.39 | 0% | -0.543 | -1.05 |  |
| COc1cccc(CN2CCCC3(CCN(c4cc(C)nc(N)n4)C3)C2)c1OC (stereo unspecified) | -4.01 | -7.75% | -4.87 | -3.6 |  |
| COc1cc(F)ccc1-c1cc(-c2ccc(=O)[nH]c2)c2cncn2c1 | -95.1 | -5.99% [at 85.7 µM] | -11 | -5.79 |  |
| COc1ccc(-c2[nH]ncc2CN2CC[C@H]3CC[C@@H](C2)N3)cc1 | 11.4 | 7.93% | 10.4 | 7.25 |  |
| CC(C)Cn1c(=O)c2ccccc2n2c(CCC(=O)N3CCN(c4ccccc4)CC3)nnc12 | 2.06 | 0% | -46.8 | -1.48 |  |
